This excerpt belongs to a sample that is enriched for hits.
Shiga toxin inh = A qHTS for Small Molecule Inhibitors of Shiga Toxin | inhibition, % at 38.7 µM | AID 2315, 2010 | Vero cells, Shiga toxin protein synthesis inhibition reporter | 290,000 compounds, 9.2% hits; in the data active means inhibition mostly above about 28%, no sharp cut-off; inactive means mostly below about 43%; further: 0% is about no effect
Sm TGR block = qHTS Assay for the Inhibitors of Schistosoma Mansoni Peroxiredoxins; AID 485364, 2010; purified TGR, DTNB reduction, TNB absorbance 405 nm; Schistosoma mansoni thioredoxin glutathione reductase (TGR), Q962Y6; 360,000 compounds, 3% hits; Potency, µM (top dose mostly 114 µM), for inactives: at the highest dose activity change, negative = inhibition, hits mostly inhibitors; further: potency means the concentration at half of the fitted maximal effect; on the % scale 0 is the no-effect control and ±100 the full control effect; nearly all actives have a fitted effect of over 60% in size
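Kinetic colorimetric format: TGR-catalysed, NADPH-driven DTNB reduction monitored via TNB absorbance. Enzyme dispensed at 20 nM; compound exposure 15 min at room temperature before reaction start.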
FBPA Giardia inh = qHTS Assay for Inhibitors of Fructose-1,6-bisphosphate Aldolase from Giardia Lamblia. purified Giardia FBPA. Potency, µM (highest dose often 59.6 µM), inactives show at the highest dose activity, negative = inhibition, hits mostly inhibitors. 290,000 compounds, 0.71% hits; further: potency means the concentration at half of the fitted maximal effect; on the % scale 0 is the no-effect control and ±100 the full control effect; nearly all actives have a fitted effect of over 55% in size
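Giardia FBPA (40 nM reagent) was preincubated 10 min at RT with compound (up to 57.5 uM final), then substrate plus GAPDH/TPI/NAD/arsenate coupling system with diaphorase/resazurin was added; resorufin fluorescence (525/598 nm) was read after 20 min.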
LmPK inhibitor = qHTS Assay for Inhibitors of Leishmania Mexicana Pyruvate Kinase (LmPK). Q27686. 290,000 compounds, 0.37% hits. AID 1721, 2009. Potency, µM (series often up to 57.5 µM), inactives show at the highest dose activity change, negative = inhibition, actives largely listed as inhibitors. purified LmPK, Kinase-Glo ATP luminescence, 1 h; further: potency means the concentration at half of the fitted maximal effect; on the % scale 0 is the no-effect control and ±100 the full control effect
Target sequence (Q27686 whole entry, looked up): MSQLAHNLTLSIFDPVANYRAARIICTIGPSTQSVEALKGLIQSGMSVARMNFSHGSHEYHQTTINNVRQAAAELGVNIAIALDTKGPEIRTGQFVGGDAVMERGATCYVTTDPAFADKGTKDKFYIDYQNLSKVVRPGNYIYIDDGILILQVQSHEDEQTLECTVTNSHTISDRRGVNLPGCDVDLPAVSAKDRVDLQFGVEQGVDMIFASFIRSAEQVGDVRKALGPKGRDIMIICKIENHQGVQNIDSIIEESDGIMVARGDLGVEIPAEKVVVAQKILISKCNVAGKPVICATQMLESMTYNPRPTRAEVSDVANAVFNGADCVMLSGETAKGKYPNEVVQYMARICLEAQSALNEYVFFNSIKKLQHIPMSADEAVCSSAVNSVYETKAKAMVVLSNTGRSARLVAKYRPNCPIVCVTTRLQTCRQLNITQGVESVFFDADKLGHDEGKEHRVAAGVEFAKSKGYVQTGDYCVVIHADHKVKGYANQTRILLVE
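Kinase-Glo luminescence read after 1 h RT reaction of 0.1 nM LmPK with 0.5 mM PEP and 0.1 mM ADP. Activity scaled between uninhibited and enzyme-free controls.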
Cycloheximide cs = Cycloheximide Counterscreen for Small Molecule Inhibitors of Shiga Toxin; max response, %; 300,000 compounds, 12% hits; AID 2314, 2010; cell reporter, cycloheximide protein synthesis inhibition counterscreen; in the data active means max response mostly above about 13%, no sharp cut-off; inactive means mostly below about 14%; further: read at 38.3 µM for the half of the compounds with a filed dose; 0% is about no effect
Tb PYK inh = qHTS of Trypanosoma Brucei Inhibitors; AID 624173, 2012; TbPYK enzyme, Kinase-Glo Plus ATP luminescence, 45 min; Potency, µM (series often up to 76.8 µM), without a hit: top-dose activity, negative = inhibition, hits mostly inhibitors; 410,000 compounds, 0.12% hits; further: potency means the concentration at half of the fitted maximal effect; on the % scale 0 is the no-effect control and ±100 the full control effect; nearly all actives have a fitted effect of over 50% in size
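Glycolytic pyruvate kinase of T. brucei was incubated with substrate, test compound and 130 uM ADP for 45 minutes at room temperature. Luminescent Kinase-Glo Plus signal was measured after 10 minutes.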
Numbers without * were called inactive; u = inconclusive; x = no result shown; + = active, no number; [ ] = another dose, or the depositor's remark. Unless noted, the call rests on the fitted dose curve; in most records, active means well fitted curve in the direction sought with a large enough effect; inconclusive means small, poorly fitted or top-dose-only effect, or another doubt; inactive means no such curve, though single readings can be large; an effect the other way counts as inactive or inconclusive.

SMILES | Shiga toxin inh | Sm TGR block | FBPA Giardia inh | LmPK inhibitor | Cycloheximide cs | Tb PYK inh
COc1ccc(Nc2nnc(SCC(=O)N3CCCC3)s2)cc1 | -3 | 5% | -3% | 15% | 1 | -22%
C[C@H](C(=O)OCO/N=[N+](\[O-])N1CCCC1)c1cccc2ccccc12 | 15 | x | u | x | 14 | x
Cc1c2cnn(CC(=O)NC3CCCC3)c(=O)c2c(C)n1Cc1ccccc1 | 77* | -18% | -4% | -3% | 29* | 2%
CN(C)CCCN(C(=O)c1ccco1)c1nc2cc3c(cc2s1)OCO3 | 7 | 3% | -10% | 2% | 12* | 4%
COC(=O)c1cn[nH]c1NC(=S)Nc1ccc(Cl)c(Cl)c1 | 118* | 0% | 2% | 0% | 71* | -9%
Cc1ccc(Cl)cc1NC(=O)C1COc2ccccc2O1 (configuration not stated) | 26 | 10% | -6% | 0% | 11 | -1%
COc1cccc(/C=N/NC(=O)CSc2ccccc2C)c1OC | 37 | 13% | 3% | -2% | -2 | -6%
Cc1ccc(-n2c(SCC(=O)N3CCOCC3)nnc2-c2cccnc2)cc1C | 5 | 5% | 5% | 2% | -2 | -5%
Cc1ccc(-n2ncc3c(NCCCN4CCOCC4)ncnc32)cc1Cl | x | 0% | x | x | x | -9%
O=C(NN=C1C2CC3CC(C2)CC1C3)c1ccncc1 | 5 | -30% | -5% | -4% | 0 | -4%
Cc1ccc(N2CCN(/N=C/c3ccccc3)CC2)cc1 | 4 | -17% | 4% | 3% | -2 | 2%
Cc1csc(CN(C)C(=O)c2cn(Cc3cccc4ccccc34)nn2)n1 | 36* | -19% | x | -15% | 21 | -8%
O=C(NCc1cccnc1)c1ccc(-c2cc3ccccc3oc2=O)cc1 | 67* | 0% | 0% | -3% | 39* | 0%
CCCc1nc2ccccc2n2c(-c3ccc(C)cc3)c3c(=O)n(C)c(=O)n(C)c3c12 | x | -1% | x | x | x | 1%
CCSc1ncnc2sc3c(c12)CCC3 | -2 | 10% | 7% | 3% | -1 | 4%
O=C(CN1CCN(Cc2ccc(F)cc2)C1=O)NCc1ccccc1Cl | x | 0% | x | x | x | -6%
COc1ccc(-c2c(C3C4C=CCCC4(C)C(=O)N3Cc3ccccc3)ccc3ccccc23)cc1 (configuration not stated) | + | x | 6% | x | 103* | x
COc1ccccc1CNC(=O)COC(=O)c1cccnc1SCC(=O)NCc1ccccc1OC | 68* | -3% | -2% | 11% | 29* | -11%
O=C(Nc1ccc(Br)cc1)Nn1cnnc1 | 21 | 10% | x | -5% | 11* | -4%
CCOC(=O)N1CCN(C(=O)c2ccc(NC(C)=O)cc2)CC1 | 2 | -2% | 1% | -1% | -2 | -3%
COc1ccc(CNC(=O)C(c2ccncc2)N(C(=O)Cc2cccs2)c2ccccc2)cc1 (configuration not stated) | -8 | -1% | 3% | 5% | -1 | 0%
O=C1C2C3C=CC(C4CC34)C2C(=O)N1/N=C/c1ccc(-c2ccc(F)cc2[N+](=O)[O-])o1 (configuration not stated) | 14 | -21% | -25% | 6% | 31* | -3%
CN(Cc1ccc(F)cc1)C(=O)C(Cc1ccccc1)NC(=O)c1ccccc1 (configuration not stated) | x | -6% | x | x | x | 1%
CCn1c(/C=C/c2ccccc2[N+](=O)[O-])nc2ccccc2c1=O | 27 | -1% | -1% | -12% | 11 | -2%
Cc1ccc(SC(CC(=O)c2ccc(F)cc2)C(=O)O)cc1 (configuration not stated) | 19 | 0.5µM* | -10% | 0% | 3 | 1%
SMILES | Shiga toxin inh | Sm TGR block | FBPA Giardia inh | LmPK inhibitor | Cycloheximide cs | Tb PYK inh
CCCC(C)NC(=O)c1ccc(-c2ccccc2)cc1 (configuration not stated) | 86* | 1% | 6% | 4% | 27* | x
CC1CN(c2nc3ccccc3nc2C(C#N)C(=O)OC2CCCCC2)CC(C)O1 (configuration not stated) | 1 | -2% | 28% | 3% | 1 | -10%
COc1ccc(CNC(=O)Nc2cccs2)cc1OC | 20 | -2% | -6% | 3% | -1 | -14%
COP(=O)(OC)OC(c1ccc(Cl)cc1)P(=O)(OC)OC (configuration not stated) | x | x | 2% | x | x | -5%
CC(=O)c1sc(NC(=O)c2oc3ccc(F)cc3c2C)nc1C | x | -1% | x | x | x | -3%
CN(C)CCCN(C(=O)c1ccc([N+](=O)[O-])s1)c1nc2cc3c(cc2s1)OCCO3 | 20 | -24% | -17% | 0% | 12* | -6%
COC(=O)[C@H](COC(C)(C)C)NC(=O)O[C@@H]1C(=O)c2cc(OC)ccc2O[C@H]1c1ccc(OC)c(Br)c1 | x | x | -9% | x | x | x
COc1ccccc1NC(=O)CCn1nc(-c2ccccc2OC)c2c(C)cc(C)nc21 | x | -5% | x | x | x | 5%
COC1C(O)C(CO)OC1n1cnc2c(=O)[nH]c(N)nc21 (configuration not stated) | x | x | 2% | x | x | x
CCN(CC)c1ccc(NC(=O)c2cc(OC)cc(OC)c2)c(C)c1 | -10 | -1% | -1% | 1% | -2 | -15%
Cc1c(CCO)sc[n+]1CC(=O)OCCC12CC3CC(CC(C3)C1)C2 | 1 | 5% | 2% | -3% | -2 | 2%
CCN(CC)S(=O)(=O)c1cc(C(=O)Oc2cccc(-c3cnc4ccccc4n3)c2)ccc1Br | 65* | 6% | -2% | 2% | 61* | -6%
CC(C)Cn1c(-c2ccco2)nc2c(c(=O)c3ccccc3n2C)c1=O | 10 | -21% | 0% | 1% | 6 | x
CN1C(=O)CC(c2ccco2)Sc2ccccc21 (configuration not stated) | 24 | 40µM* | 3% | -1% | 0 | -8%
COc1ccccc1NS(=O)(=O)c1cccc(C(=O)N/N=C/c2ccc3c(c2)OCCO3)c1 | 53* | 4% | 3% | 1% | 28* | 38%
CN(C)CCCN(C(=O)c1cccs1)c1nc2cc3c(cc2s1)OCO3 | 40 | -17% | 1% | -17% | 17* | 5%
CCn1c2ccccc2c2cc(NC(=O)N3CCOCC3)ccc21 | 85* | -32% | -17% | -3% | 32* | 5%
O=C(O)c1ccc(N/N=C/c2cn(Cc3ccc(F)cc3)c3ccccc23)cc1 | 70* | -7% | -5% | -2% | 29* | 5%
COc1ccc(NC(=O)CCC(=O)NCCO)cc1 | 45* | -1% | -3% | 3% | 16* | -1%
CN1C(=O)/C(=C\c2ccc(Br)s2)C(=O)NC1=S | -2 | 3.2µM* | 6% | -10% | -2 | -3%
O=C(Nc1cccc(C(F)(F)F)c1)/C(=C/c1ccco1)NC(=O)c1cccs1 | -16 | -5% | -1% | 5% | -2 | -19%
COc1ccccc1OCc1ccc(C(=O)NC(C)(C)C)o1 | 20 | u | 0% | 3% | 12* | 1%
COc1ccc2c(c1)-c1nc(NC(=O)c3cccc(Br)c3)sc1CC2 | x | 4% | x | x | x | -8%
Cc1ccc(NCC(=O)N=Nc2c(O)[nH]c3ccc([N+](=O)[O-])cc23)cc1 | 73 | -18% | -29% | 0% | 43* | -25%
COc1ccc(NC(=O)/C(=C\c2ccc3c(c2)OCO3)NC(C)=O)cc1 | 67* | -13% | 2% | 0% | 59* | 1%
Cc1cnc(NC(=O)C2(c3ccccc3)CC2)s1 | 74* | 4% | 0% | 5% | 20* | -5%
COc1cccc(N2C(=O)N(CC(=O)NCc3cccc(OC)c3OC)c3ccccc3S2(=O)=O)c1 | x | 9% | x | x | x | 1%
CCOC(=O)Cc1csc(NC(=O)COc2ccc(C)c(C)c2)n1 | 41* | 8% | -1% | -9% | 33* | 0%
O=C(Nc1ncccc1Cl)c1cccc(F)c1 | 1 | 0% | 0% | 0% | -5 | 2%

High-throughput results from PubChem BioAssay.
